Values joined by “and” are separate entries in the source; they are usually repeats but may differ in a detail not shown here. Identical values can stand only once. Results filed as inconclusive are left out. Some compounds were tested as several samples or in several runs, with calls that do not always agree. Active and inactive are the calls of the source. How the source made its calls: active means hit-call score of the fitted dose curve at least 0.9, where 1 is the maximum; inconclusive means response in the unintended direction; inactive means score below 0.9.
These compounds were tested against Retinoic acid receptor RXR-alpha (Homo sapiens) (UniProt P19793) (assay: OT_NURR1_NURR1RXRa_0480: Odyssey Thera (OT) 8-hour HEK293T Protein Complementation Assay for Nurr1/retinoid X receptor (RXR) (AID 2283385)).
Procedure: OT_NURR1_NURR1RXRa_0480 is a cell-based assay that uses HEK293T, a human kidney cell line, with measurements taken at 8 hours after chemical dosing in a 384-well plate.OT_NURR1_NURR1RXRa_0480 is one of one assay component(s) measured or calculated from the OT_NURR1_NURR1RXRa_0480 assay. It is designed to make measurements of protein fragment complementation, a form of binding reporter, as detected with fluorescence intensity signals by Protein-fragment Complementation technology.Data from the assay component OT_NURR1_NURR1RXRa_0480 was analyzed into 1 assay endpoint. This assay endpoint, OT_NURR1_NURR1RXRa_0480, was analyzed in the positive analysis fitting direction relative to DMSO as the negative control and baseline of activity. Using a type of binding reporter, measures of receptor for gain-of-signal activity can be used to understand the binding at the pathway-level as they relate to the gene RXRA. Furthermore, this assay endpoint can be referred to as a primary readout, because the performed assay has only produced 1 assay endpoint. To generalize the intended target to other relatable targets, this assay endpoint is annotated to the nuclear receptor intended target family, where the subfamily is non-steroidal.
Protein-fragment complementation assay, or PCA, is a method for the identification and quantification of protein-protein interactions. In the PCA, the proteins of interest ("bait" and "prey") are each covalently linked to fragments of a third protein (e.g. DHFR, which acts as a "reporter"). Interaction between the bait and the prey proteins brings the fragments of the reporter protein in close proximity to allow them to form a functional reporter protein whose activity can be measured.

Retinoic acid receptor RXR-alpha (Homo sapiens), sequence (P19793 whole entry, looked up, the tested form may be a part): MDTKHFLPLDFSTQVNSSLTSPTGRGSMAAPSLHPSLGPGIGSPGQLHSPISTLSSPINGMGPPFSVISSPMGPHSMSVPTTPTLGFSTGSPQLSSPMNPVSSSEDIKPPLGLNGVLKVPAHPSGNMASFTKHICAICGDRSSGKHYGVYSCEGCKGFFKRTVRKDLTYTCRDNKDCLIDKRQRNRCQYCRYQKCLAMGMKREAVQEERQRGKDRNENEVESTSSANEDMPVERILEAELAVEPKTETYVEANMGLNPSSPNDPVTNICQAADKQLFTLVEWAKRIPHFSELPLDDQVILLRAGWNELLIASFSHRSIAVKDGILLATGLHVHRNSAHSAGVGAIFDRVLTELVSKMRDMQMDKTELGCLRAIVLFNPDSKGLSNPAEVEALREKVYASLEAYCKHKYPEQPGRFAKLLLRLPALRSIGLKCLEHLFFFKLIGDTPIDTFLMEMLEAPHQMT

| Structure (SMILES) | AC50 | outcome |
| --- | --- | --- |
| Fc1ccc(Oc2ccnc3cc(Cl)cc(Cl)c23)cc1 | 28.3 µM (active) | inactive |
| CCCCOC(=O)c1ccccc1C(=O)OCCCC |  | inactive |
| CCON=C(CC)C1=C(O)CC(c2c(C)cc(C)cc2C)CC1=O (stereo not given) |  | inactive |
| CC(C)C1(C)N=C(c2nc3ccccc3cc2C(=O)O)NC1=O (stereo not given) |  | inactive |
| CCCCC(CC)COC(=O)c1ccccc1C(=O)OCC(CC)CCCC (stereo not given) |  | inactive |
| C#CCOS(=O)OC1CCCCC1Oc1ccc(C(C)(C)C)cc1 (stereo not given) | 39.4 µM (active) | inactive |
| CON(C)C(=O)Nc1ccc(Cl)c(Cl)c1 |  | inactive |
| CCOP(=S)(OCC)SCn1c(=O)oc2cc(Cl)ccc21 |  | inactive |
| O=C(O)COc1nc(Cl)c(Cl)cc1Cl |  | inactive |
| CO/C=C(/C(=O)OC)c1ccccc1Oc1cc(Oc2ccccc2C#N)ncn1 |  | inactive |
| CC1COC(Cn2cncn2)(c2ccc(Oc3ccc(Cl)cc3)cc2Cl)O1 (stereo not given) | 11.4 µM (active) |  |
| CNC(=O)ON=CC(C)(C)SC |  | inactive |
| CC(C)Oc1cc(-n2nc(C(C)(C)C)oc2=O)c(Cl)cc1Cl | 50 µM (active) | inactive |
| Cc1cc(Cl)ccc1OCC(=O)O |  | inactive |
| Oc1ccccc1-c1ccccc1 |  | inactive |
| CCOC(=O)C(Cl)Cc1cc(-n2nc(C)n(C(F)F)c2=O)c(F)cc1Cl (stereo not given) | 12.7 µM (active) | inactive |
| CCNc1nc(Cl)nc(NCC)n1 |  | inactive |

| Structure (SMILES) | AC50 | outcome |
| --- | --- | --- |
| COP(N)(=O)SC (stereo not given) |  | inactive |
| CCNc1nc(Cl)nc(NC(C)C)n1 |  | inactive |
| CC(Oc1ccc(Cl)cc1Cl)C(=O)O (stereo not given) |  | inactive |
| C=CCC1=C(C)[C@@H](OC(=O)[C@@H]2[C@@H](C=C(C)C)C2(C)C)CC1=O | 31.5 µM (active) | inactive |
| COC(=O)C(C)Oc1ccc(Oc2ccc(Cl)cc2Cl)cc1 (stereo not given) |  | inactive |
| COc1ccc(C(c2ccc(OC)cc2)C(Cl)(Cl)Cl)cc1 | 66 µM (active) | inactive |
| Cc1c(F)c(F)c(COC(=O)C2C(/C=C(\Cl)C(F)(F)F)C2(C)C)c(F)c1F (stereo not given) |  | inactive |
| COP(=S)(OC)Oc1nc(Cl)c(Cl)cc1Cl |  | inactive |
| COC(=O)N(OC)c1ccccc1COc1ccn(-c2ccc(Cl)cc2)n1 |  | inactive |
| Cc1ccc(-c2c(Cl)nc(C#N)n2S(=O)(=O)N(C)C)cc1 |  | inactive |
| C=CCC1=C(C)C(OC(=O)C2C(C=C(C)C)C2(C)C)CC1=O (stereo not given) | 31.2 µM (active) and 33.1 µM (active) | inactive |
| CCCCNC(=O)OCC#CI | 11.4 µM (active) |  |
| O=C(O)c1nc(Cl)ccc1Cl |  | inactive |
| COc1cnc(OC)n2nc(NS(=O)(=O)c3c(OCC(F)F)cccc3C(F)(F)F)nc12 |  | inactive |
| CC1=C(C(=O)Nc2ccccc2)SCCO1 |  | inactive |
| COC(=O)c1ccccc1C(=O)OC |  | inactive |

Reference: PubChem BioAssay (EPA / NIEHS)
